The campaign covered roughly 99,000 compounds. About 340 (0.34%) were called active. Shown is part of a subset that was picked to be rich in actives. Unmarked numbers belong to inactive results. No stated cut-off is given here; in the data, active means TR-FRET ratio above about 2300; inactive means the rest.

A short description of the assay: signal artefacts in PPARgamma/SRC-1 readout – biochemical, TR-FRET emission ratio, artefact control for PPARgamma SRC-1 recruitment agonists, primary screen (AID 1051). As to conditions: TR-FRET detection artefact counter-screen, at 8 µM, active compounds read high.
On to `COc1cc(-n2c(=S)[nH]c3ccc(C)cc3c2=O)c(Cl)cc1Cl`, for which the TR-FRET ratio is 2560 (active).

`O=C1N=c2ccccc2=C/C1=C\c1c(O)[nH]c(=S)[nH]c1=O`: the TR-FRET ratio is 1870.

In the case of `CCOP(=O)(OCC)C(NC(=O)c1ccc(C)cc1)C(Cl)(Cl)Cl` (stereo not given), the TR-FRET ratio is 1720.

Take `OCC#CC[N+]1(CC#Cc2ccccc2)CCCC1`: the TR-FRET ratio is 1790.

With `COc1ccc(C2N3CC(C)(C)CN23)cc1` (stereo not given), the TR-FRET ratio is 1740.

The values are drawn from PubChem BioAssay AID1051 (The Scripps Research Institute Molecular Screening Center, 2008).
